{"source": "PubChem BioAssay (NCI)", "note": "This is part of a sample that, as a whole, favours compounds with a hit. Of some 79,000 tested, about 15% had one in any assay. Unmarked numbers belong to inactive results. Rule as the data show it: active = growth inhibition above about 70%; inactive = the rest."}
{"experiment": "NCI Yeast Anticancer Drug Screen. Data for the cln2 rad14 strain (AID 165);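 also: 0% = growth equal to vehicle treated cultures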", "settings": "S. cerevisiae cln2 rad14 strain, at 50.0 µM, active compounds read high", "description": "Growth inhibition of yeast strains with defined genetic alterations is measured as a screen for potential anti-cancer activity. Selected strains with alterations in DNA damage repair or cell cycle control were exposed to compounds and growth inhibition was measured relative to vehicle treated controls. The strain used in this assay is cln2 rad14", "units": {"growth inhibition": "%"}}
{"smiles": "COC(=O)N(c1ccccc1)c1ccccn1", "growth inhibition": 10.7}
{"smiles": "O=C(O)C(=Cc1ccc(-c2ccc([N+](=O)[O-])cc2)o1)C(=O)O", "growth inhibition": 29.9}
{"smiles": "CSc1ccc(NC(=O)Nc2cc(C)c(C)cc2C)cc1", "growth inhibition": 21.4}
{"smiles": "CC(=O)NC1c2ccccc2Oc2c(C)cccc21", "note": "(stereo not given)", "growth inhibition": -15.9}
{"smiles": "NC(=NCc1ccncc1)N/N=C\\c1ccnc2ccccc12", "growth inhibition": -13.7}
{"smiles": "CCN(CC)CCCNc1ncc(C)c2[nH]c3ccncc3c12", "growth inhibition": -9.1}
{"smiles": "CC1=CC2C3C(=O)OC(=O)C3C1C(Cc1ccccc1)N2C", "note": "(stereo not given)", "growth inhibition": 12.9}
{"smiles": "O=C(O)CNC(=O)C(=O)c1c[nH]c2ccc([N+](=O)[O-])cc12", "growth inhibition": -7.8}
{"smiles": "Cc1cc([N+](=O)[O-])c2ncccc2c1", "growth inhibition": -33}
{"smiles": "CCO/C=C1/N=C(c2cccc3ccccc23)OC1=O", "growth inhibition": -64.2}
{"smiles": "NC1=NN(c2ccccc2)C(=O)C1/C(=N\\NC(=O)c1cc2ccccc2cc1O)C(=O)Nc1ccc(Cl)c(Cl)c1", "note": "(stereo not given)", "growth inhibition": 31.6}
{"smiles": "CCC1(C)OCC(CCCCO)O1", "note": "(stereo not given)", "growth inhibition": -34.9}
{"smiles": "CCNc1nc(C)nc2c1cnn2-c1ccccc1", "growth inhibition": -56.5}
{"smiles": "CN(CC1NCCCC1O)C12CC3CC(CC(C3)C1)C2", "note": "(stereo not given)", "growth inhibition": 12}
{"smiles": "Nc1ccc(C(=O)O)c([N+](=O)[O-])c1", "growth inhibition": -30.9}
{"smiles": "N#CC(O)CCOCc1ccccc1", "note": "(stereo not given)", "growth inhibition": -18.9}
{"smiles": "CC(C)(C)c1ccc(Sc2cccc3c2C(=O)c2c(Cl)cccc2C3=O)cc1", "growth inhibition": -8.1}
{"smiles": "O=C(Cc1ccccc1)NN1C(=O)C(Cl)C1c1ccc(O)cc1", "note": "(stereo not given)", "growth inhibition": 3.7}
{"smiles": "O=S(=O)(Cc1c(Cl)c(Cl)c(Cl)c(Cl)c1Cl)c1ccc(Cl)cc1", "growth inhibition": -17.8}
{"smiles": "CNc1ccccc1C(=O)N/N=C/C1CCCCC1", "growth inhibition": -6.85}
{"smiles": "C=C1CC2C(=O)N(c3ccccc3)C(=O)C2CC1n1[nH]c(=O)n(Cc2ccccc2)c1=O", "note": "(stereo not given)", "growth inhibition": -29.8}
{"smiles": "O=C(Cc1ccccc1CCO)NCCc1ccccc1", "growth inhibition": 24.8}
{"smiles": "O=[N+]([O-])c1ccc2nc(-c3ccccc3[N+](=O)[O-])[nH]c2c1", "growth inhibition": -49.5}
{"smiles": "O=C(Nc1ccccc1F)Oc1ccc(Cl)cc1Cl", "growth inhibition": 26.8}
{"smiles": "Cc1cccc(OCCCCCl)c1", "growth inhibition": 10.4}
{"smiles": "C=CCNC(=S)/N=C\\C(C(=O)OCC)=C(/O)C(=O)OCC", "growth inhibition": -21.7}
{"smiles": "Cc1ccc2ccc(C)nc2c1", "growth inhibition": 7.15}
{"smiles": "CCCCOC1NC(=O)Oc2ccccc21", "note": "(stereo not given)", "growth inhibition": -28.5}
{"smiles": "O=c1cc[nH]c2ccc(Cl)cc12", "growth inhibition": -33.4}
{"smiles": "CCC(=O)C(CC)c1ccc(OC)cc1OC", "note": "(stereo not given)", "growth inhibition": 3.85}
{"smiles": "O=S1(=O)OCCOS(=O)(=O)C1F", "growth inhibition": -23.2}
{"smiles": "COC(=O)c1ccc(C(=O)OC)c2nn3c(N)nnc3nc12", "growth inhibition": -12.4}
{"smiles": "COC(=O)CCc1onc(Br)c1CCl", "growth inhibition": 0.35}
{"smiles": "Nc1ccc(S(=O)(=O)O)cc1Cl", "growth inhibition": -9.9}
{"smiles": "CCOc1cccc(/C=N/N=C2\\C(=O)Nc3c(Cl)cc(Cl)cc32)c1O", "growth inhibition": 40.8}
{"smiles": "CN1CC[C@H]([C@@H](O)c2ccccc2)C1=O", "growth inhibition": -34.4}
{"smiles": "CSc1cc(=O)[nH]c(=O)[nH]1", "growth inhibition": 22.4}
{"smiles": "O/N=C1/C(=C/c2ccc(Br)cc2)CCCC1C(NO)c1ccc(Br)cc1", "note": "(stereo not given)", "growth inhibition": 24.2}
{"smiles": "CCCCS(=O)CC(CO)NC(=O)/C=C/c1c(C)[nH]c(=O)[nH]c1=O", "note": "(stereo not given)", "growth inhibition": 22.1}
{"smiles": "Cc1ccnc(N=C/C=C2/C=CC=CN2O)c1", "growth inhibition": 5.55}
